# Data taken from PMC7862700, “An all-to-all approach to the identification of sequence-specific readers for epigenetic DNA modifications on cytosine”.
# Assays:
# Assay in all cases: DAPPL (digital affinity profiling via proximity ligation, sequencing); 10 mM Tris-HCl pH 7.5, 50 mM NaCl, 1 mM DTT, 4% glycerol, room temperature, 30 min; GST-TFs on glutathione beads, 16-mer random dsDNA library, 0.1% formaldehyde crosslink after washing; high values mean tight binding
# [1] = molecular target: T1, FEV (Homo sapiens, UniProt Q99581 1-238); conditions: protein: recombinant; tags: N-terminal GST; dsDNA, one strand shown
# T1 sequence: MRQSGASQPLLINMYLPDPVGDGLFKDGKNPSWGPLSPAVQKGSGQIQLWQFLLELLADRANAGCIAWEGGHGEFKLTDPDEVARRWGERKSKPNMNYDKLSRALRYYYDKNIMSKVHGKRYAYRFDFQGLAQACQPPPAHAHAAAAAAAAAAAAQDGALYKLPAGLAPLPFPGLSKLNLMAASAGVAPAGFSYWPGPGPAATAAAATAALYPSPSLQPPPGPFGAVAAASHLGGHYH
# Procedure, shortened: (§1)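 A tag-only sample was pooled with DNA-barcoded human transcription factors that had been expressed in yeast as GST fusions and captured on glutathione beads. The pools were incubated for 30 min at room temperature with 200 nmole of a random double-stranded 16-mer DNA library in Tris/NaCl/DTT/glycerol buffer, then washed, crosslinked with 0.1% formaldehyde, proximity-ligated (BsaI/T4 ligase, 1 h, 37 °C), PCR-amplified and sequenced on an Illumina NextSeq500. Binding signal is each hexamer's read frequency for a factor divided by its frequency for the tag-only sample.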
# [2] = molecular target: ETV5 (Homo sapiens, UniProt P41161 1-510); conditions: protein: recombinant; tags: N-terminal GST; dsDNA, one strand shown
# Chain of ETV5 (P41161 whole entry): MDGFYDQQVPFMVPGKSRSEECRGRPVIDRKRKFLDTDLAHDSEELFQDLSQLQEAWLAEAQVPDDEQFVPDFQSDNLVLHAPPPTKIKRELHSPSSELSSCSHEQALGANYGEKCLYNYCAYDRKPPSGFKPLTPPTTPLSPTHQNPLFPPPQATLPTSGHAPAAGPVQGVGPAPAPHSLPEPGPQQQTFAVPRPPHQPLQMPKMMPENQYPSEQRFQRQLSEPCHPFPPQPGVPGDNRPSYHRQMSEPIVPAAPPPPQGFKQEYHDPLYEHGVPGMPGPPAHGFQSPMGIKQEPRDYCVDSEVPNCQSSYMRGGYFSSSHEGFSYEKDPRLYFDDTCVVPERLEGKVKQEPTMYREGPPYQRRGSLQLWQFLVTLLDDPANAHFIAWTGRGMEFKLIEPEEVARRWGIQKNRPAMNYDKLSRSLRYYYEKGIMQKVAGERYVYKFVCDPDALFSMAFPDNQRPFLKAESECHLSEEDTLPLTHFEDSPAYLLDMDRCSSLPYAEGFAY
# Procedure, shortened: as §1
# [3] = molecular target: HSF1 (Homo sapiens, UniProt Q00613 1-529); conditions: protein: recombinant; tags: N-terminal GST; chain copies: 3; dsDNA, one strand shown
# Chain of HSF1 (Q00613 whole entry): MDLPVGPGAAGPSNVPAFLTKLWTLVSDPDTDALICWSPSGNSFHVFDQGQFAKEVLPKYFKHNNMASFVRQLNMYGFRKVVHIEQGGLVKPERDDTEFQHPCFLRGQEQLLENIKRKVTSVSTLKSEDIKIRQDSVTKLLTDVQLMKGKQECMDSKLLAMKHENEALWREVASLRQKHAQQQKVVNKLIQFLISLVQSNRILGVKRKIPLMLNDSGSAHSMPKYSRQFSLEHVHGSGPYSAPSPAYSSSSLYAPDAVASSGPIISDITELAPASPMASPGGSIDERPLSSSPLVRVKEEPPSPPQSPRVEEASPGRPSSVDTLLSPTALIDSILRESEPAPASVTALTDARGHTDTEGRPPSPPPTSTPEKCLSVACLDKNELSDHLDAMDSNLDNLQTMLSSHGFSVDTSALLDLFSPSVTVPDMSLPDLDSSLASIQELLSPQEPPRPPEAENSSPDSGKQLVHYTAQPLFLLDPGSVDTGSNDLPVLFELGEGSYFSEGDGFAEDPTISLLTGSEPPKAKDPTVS
# Procedure, shortened: as §1
# [4] = molecular target: T2, SPIC (Homo sapiens, UniProt Q8N5J4 1-248); conditions: protein: recombinant; tags: N-terminal GST; dsDNA, one strand shown
# T2 sequence: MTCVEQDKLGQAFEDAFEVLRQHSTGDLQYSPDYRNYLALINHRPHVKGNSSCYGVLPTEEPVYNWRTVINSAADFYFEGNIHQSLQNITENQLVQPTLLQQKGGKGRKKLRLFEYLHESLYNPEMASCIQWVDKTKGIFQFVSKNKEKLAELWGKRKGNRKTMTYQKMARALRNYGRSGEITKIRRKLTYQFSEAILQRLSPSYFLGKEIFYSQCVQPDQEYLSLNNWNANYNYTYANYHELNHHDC
# Procedure, shortened: as §1
# [5] = molecular target: ELF4 (Homo sapiens, UniProt Q99607 1-663); conditions: protein: recombinant; tags: N-terminal GST; dsDNA, one strand shown
# Chain of ELF4 (Q99607 whole entry): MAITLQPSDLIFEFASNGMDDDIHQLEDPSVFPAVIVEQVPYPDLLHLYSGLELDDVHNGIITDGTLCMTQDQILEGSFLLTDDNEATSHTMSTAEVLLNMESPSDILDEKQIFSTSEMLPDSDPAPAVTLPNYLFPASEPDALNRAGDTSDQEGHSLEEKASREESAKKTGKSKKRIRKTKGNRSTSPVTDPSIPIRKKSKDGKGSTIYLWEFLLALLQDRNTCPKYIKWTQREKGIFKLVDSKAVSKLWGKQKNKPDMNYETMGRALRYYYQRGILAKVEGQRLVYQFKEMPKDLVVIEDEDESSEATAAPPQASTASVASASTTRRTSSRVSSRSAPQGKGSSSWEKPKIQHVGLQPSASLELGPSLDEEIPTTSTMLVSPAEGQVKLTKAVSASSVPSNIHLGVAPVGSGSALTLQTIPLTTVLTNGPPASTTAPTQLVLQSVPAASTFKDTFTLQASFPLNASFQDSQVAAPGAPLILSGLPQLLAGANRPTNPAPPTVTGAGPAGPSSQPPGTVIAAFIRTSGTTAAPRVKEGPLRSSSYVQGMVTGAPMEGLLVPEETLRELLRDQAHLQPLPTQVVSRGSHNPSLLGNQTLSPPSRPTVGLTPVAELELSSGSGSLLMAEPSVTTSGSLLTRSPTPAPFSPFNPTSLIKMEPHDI
# Procedure, shortened: as §1
# [6] = molecular target: T3, ELK4 (Homo sapiens, UniProt P28324-2 1-405); conditions: protein: recombinant; tags: N-terminal GST; dsDNA, one strand shown
# T3 sequence: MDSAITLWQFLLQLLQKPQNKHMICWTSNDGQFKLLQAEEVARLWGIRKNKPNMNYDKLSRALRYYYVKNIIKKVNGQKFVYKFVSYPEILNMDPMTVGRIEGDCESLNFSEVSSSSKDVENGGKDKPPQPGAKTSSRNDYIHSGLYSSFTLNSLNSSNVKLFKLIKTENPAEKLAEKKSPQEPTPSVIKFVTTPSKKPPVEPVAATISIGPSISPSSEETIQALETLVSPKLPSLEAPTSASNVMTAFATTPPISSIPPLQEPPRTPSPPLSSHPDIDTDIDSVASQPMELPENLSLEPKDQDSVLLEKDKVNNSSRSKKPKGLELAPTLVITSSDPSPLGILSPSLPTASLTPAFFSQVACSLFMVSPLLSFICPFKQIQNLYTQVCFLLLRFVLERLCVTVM
# Procedure, shortened: as §1
# [7] = molecular target: T4, ETV2 (Homo sapiens, UniProt O00321 1-342); conditions: protein: recombinant; tags: N-terminal GST; dsDNA, one strand shown
# T4 sequence: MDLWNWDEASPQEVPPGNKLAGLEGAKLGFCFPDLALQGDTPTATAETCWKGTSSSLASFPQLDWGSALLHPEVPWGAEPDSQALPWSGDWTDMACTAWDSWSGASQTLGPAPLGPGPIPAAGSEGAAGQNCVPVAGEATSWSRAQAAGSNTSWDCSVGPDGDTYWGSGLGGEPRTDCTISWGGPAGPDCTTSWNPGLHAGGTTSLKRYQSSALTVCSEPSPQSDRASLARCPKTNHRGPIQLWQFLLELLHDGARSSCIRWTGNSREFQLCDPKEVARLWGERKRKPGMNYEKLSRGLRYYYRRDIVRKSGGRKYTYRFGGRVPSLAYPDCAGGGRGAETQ
# Procedure, shortened: as §1
# [8] = molecular target: T5, ELF3 (Homo sapiens, UniProt P78545 1-371); conditions: protein: recombinant; tags: N-terminal GST; dsDNA, one strand shown
# T5 sequence: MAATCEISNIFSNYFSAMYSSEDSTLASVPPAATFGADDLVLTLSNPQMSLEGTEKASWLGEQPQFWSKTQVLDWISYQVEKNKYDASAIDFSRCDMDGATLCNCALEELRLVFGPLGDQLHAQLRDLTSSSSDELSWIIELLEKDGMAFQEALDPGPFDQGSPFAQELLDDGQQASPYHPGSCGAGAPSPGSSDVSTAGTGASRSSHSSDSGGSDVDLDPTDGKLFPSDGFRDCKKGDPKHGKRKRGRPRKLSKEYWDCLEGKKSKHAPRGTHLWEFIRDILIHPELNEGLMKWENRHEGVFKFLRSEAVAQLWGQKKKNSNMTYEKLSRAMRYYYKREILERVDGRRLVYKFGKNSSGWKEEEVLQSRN
# Procedure, shortened: as §1
# [9] = molecular target: CRX (Homo sapiens, UniProt O43186 1-299); conditions: protein: recombinant; tags: N-terminal GST; dsDNA, one strand shown
# Chain of CRX (O43186 whole entry): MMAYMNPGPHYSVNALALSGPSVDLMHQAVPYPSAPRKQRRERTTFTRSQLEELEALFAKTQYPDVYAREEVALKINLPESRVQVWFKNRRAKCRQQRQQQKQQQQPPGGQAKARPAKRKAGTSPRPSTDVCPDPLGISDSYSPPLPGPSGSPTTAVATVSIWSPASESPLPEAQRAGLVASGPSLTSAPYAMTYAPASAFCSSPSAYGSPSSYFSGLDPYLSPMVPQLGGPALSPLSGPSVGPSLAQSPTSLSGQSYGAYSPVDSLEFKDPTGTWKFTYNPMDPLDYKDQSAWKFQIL
# Procedure, shortened: as §1
# [10] = molecular target: ETV1 (Homo sapiens, UniProt P50549 1-477); conditions: protein: recombinant; tags: N-terminal GST; dsDNA, one strand shown
# Chain of ETV1 (P50549 whole entry): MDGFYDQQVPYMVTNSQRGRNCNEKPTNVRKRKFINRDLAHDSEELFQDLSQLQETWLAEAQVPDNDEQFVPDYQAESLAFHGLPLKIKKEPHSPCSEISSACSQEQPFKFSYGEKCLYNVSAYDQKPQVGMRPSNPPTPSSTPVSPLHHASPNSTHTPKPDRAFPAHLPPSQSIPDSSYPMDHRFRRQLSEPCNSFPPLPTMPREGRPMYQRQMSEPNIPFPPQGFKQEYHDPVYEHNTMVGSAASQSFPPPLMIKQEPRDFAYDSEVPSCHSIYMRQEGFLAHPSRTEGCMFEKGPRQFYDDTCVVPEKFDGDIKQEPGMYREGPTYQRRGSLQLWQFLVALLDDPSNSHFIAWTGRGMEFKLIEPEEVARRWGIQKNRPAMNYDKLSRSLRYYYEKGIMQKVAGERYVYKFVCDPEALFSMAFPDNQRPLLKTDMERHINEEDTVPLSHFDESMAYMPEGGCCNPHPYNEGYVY
# Procedure, shortened: as §1
# [11] = molecular target: T6, ERF (Homo sapiens, UniProt P50548 1-548); conditions: protein: recombinant; tags: N-terminal GST; dsDNA, one strand shown
# T6 sequence: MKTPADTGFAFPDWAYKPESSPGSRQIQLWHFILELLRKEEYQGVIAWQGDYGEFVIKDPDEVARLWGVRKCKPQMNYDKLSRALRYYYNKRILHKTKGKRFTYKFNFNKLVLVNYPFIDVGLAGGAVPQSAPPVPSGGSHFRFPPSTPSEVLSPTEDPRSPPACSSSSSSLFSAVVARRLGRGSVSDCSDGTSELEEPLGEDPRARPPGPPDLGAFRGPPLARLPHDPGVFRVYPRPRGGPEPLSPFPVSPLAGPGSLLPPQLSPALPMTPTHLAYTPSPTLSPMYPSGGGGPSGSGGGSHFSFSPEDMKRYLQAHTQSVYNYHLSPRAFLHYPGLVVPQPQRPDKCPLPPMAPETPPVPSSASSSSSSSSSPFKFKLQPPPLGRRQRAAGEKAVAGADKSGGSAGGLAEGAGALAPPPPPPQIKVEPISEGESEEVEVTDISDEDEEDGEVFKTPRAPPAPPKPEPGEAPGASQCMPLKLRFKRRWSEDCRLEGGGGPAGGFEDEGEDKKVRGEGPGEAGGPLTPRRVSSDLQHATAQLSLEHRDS
# Procedure, shortened: as §1
# [12] = molecular target: T7, ETV3L (Homo sapiens, UniProt Q6ZN32 1-361); conditions: protein: recombinant; tags: N-terminal GST; dsDNA, one strand shown
# T7 sequence: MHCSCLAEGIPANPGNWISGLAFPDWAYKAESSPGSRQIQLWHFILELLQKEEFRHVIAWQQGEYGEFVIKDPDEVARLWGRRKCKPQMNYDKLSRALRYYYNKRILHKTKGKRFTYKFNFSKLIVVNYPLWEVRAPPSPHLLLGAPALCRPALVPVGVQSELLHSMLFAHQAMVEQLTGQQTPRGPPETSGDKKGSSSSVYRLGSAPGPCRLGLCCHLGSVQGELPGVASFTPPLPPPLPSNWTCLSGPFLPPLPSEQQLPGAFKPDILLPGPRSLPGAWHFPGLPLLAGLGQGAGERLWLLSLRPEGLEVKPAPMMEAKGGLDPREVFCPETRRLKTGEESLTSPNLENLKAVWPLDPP
# Procedure, shortened: as §1
# [13] = molecular target: T8, ETS2 (Homo sapiens, UniProt P15036 1-469); conditions: protein: recombinant; tags: N-terminal GST; dsDNA, one strand shown
# T8 sequence: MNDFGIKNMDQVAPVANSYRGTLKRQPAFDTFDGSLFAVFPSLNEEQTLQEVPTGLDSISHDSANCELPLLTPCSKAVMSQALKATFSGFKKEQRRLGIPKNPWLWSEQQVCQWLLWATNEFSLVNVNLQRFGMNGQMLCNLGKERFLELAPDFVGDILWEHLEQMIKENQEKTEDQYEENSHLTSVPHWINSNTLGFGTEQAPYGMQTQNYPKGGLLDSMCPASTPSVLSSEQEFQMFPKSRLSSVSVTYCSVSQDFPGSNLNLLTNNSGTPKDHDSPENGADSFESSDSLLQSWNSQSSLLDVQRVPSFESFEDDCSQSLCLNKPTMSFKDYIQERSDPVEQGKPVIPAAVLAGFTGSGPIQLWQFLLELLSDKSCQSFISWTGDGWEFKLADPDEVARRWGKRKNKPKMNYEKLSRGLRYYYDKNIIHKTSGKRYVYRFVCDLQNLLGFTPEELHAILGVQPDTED
# Procedure, shortened: as §1
# [14] = molecular target: T9, SPDEF (Homo sapiens, UniProt O95238 1-335); conditions: protein: recombinant; tags: N-terminal GST; dsDNA, one strand shown
# T9 sequence: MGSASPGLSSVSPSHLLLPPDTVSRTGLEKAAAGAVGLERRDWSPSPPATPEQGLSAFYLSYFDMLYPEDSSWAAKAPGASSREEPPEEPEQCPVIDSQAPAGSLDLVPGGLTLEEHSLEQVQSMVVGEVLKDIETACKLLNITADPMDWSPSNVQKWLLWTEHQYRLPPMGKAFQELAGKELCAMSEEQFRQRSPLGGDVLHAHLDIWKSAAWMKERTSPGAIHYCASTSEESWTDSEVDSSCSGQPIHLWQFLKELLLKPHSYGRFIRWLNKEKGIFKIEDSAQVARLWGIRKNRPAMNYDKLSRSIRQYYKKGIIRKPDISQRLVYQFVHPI
# Procedure, shortened: as §1
# [15] = molecular target: T10, ETV7 (Homo sapiens, UniProt Q9Y603 1-341); conditions: protein: recombinant; tags: N-terminal GST; dsDNA, one strand shown
# T10 sequence: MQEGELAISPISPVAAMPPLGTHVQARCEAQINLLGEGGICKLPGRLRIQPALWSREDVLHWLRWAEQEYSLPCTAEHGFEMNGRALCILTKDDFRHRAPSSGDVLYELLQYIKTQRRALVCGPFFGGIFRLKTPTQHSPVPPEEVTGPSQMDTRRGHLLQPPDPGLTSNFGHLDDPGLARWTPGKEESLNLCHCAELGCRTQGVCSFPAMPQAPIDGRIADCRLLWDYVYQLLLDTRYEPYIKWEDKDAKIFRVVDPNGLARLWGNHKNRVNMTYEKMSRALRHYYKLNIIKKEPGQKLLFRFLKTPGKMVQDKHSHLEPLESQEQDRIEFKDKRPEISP
# Procedure, shortened: as §1
# [16] = molecular target: T11, ELF5 (Homo sapiens, UniProt Q9UKW6-2 1-255); conditions: protein: recombinant; tags: N-terminal GST; dsDNA, one strand shown
# T11 sequence: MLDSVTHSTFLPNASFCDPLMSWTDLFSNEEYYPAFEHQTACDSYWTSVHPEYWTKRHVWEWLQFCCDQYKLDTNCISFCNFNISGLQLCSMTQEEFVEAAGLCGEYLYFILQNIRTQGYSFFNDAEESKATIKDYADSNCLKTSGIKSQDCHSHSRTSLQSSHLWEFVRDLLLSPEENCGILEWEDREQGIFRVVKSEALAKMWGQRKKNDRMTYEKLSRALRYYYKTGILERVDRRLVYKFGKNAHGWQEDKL
# Procedure, shortened: as §1
# [17] = molecular target: T12, ETV3 (Homo sapiens, UniProt P41162-2 1-143); conditions: protein: recombinant; tags: N-terminal GST; dsDNA, one strand shown
# T12 sequence: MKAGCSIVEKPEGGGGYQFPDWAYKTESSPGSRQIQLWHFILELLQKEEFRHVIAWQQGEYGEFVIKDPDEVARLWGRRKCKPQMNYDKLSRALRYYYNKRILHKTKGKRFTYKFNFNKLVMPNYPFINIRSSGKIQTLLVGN
# Procedure, shortened: as §1
# [18] = molecular target: ETV6 (Homo sapiens, UniProt P41212 1-452); conditions: protein: recombinant; tags: N-terminal GST; dsDNA, one strand shown
# Chain of ETV6 (P41212 whole entry): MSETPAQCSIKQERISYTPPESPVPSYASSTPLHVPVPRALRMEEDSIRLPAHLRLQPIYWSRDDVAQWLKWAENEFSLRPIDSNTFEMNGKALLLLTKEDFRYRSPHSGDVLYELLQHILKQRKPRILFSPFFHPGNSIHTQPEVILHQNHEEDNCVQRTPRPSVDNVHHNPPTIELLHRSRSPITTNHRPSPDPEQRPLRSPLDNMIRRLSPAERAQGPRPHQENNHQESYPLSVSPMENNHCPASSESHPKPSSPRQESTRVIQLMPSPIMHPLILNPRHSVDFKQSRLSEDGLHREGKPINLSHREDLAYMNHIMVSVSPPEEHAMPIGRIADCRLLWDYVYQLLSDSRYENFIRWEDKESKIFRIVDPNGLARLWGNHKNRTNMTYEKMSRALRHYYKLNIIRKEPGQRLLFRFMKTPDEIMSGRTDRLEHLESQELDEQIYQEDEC
# Procedure, shortened: as §1
sequence,measurement,setting,value
TACTAA,binding signal,[1],"1.16 fold enrichment (6-mer frequency, TF over GST control)"
same,binding signal,[2],"1.18 fold enrichment (6-mer frequency, TF over GST control)"
same,binding signal,[3],"1.51 fold enrichment (6-mer frequency, TF over GST control)"
same,binding signal,[4],"1.24 fold enrichment (6-mer frequency, TF over GST control)"
same,binding signal,[5],"1.32 fold enrichment (6-mer frequency, TF over GST control)"
same,binding signal,[6],"1.4 fold enrichment (6-mer frequency, TF over GST control)"
same,binding signal,[7],"1.1 fold enrichment (6-mer frequency, TF over GST control)"
same,binding signal,[8],"1.27 fold enrichment (6-mer frequency, TF over GST control)"
same,binding signal,[9],"2.1 fold enrichment (6-mer frequency, TF over GST control)"
same,binding signal,[10],"1.29 fold enrichment (6-mer frequency, TF over GST control)"
same,binding signal,[11],"1.2 fold enrichment (6-mer frequency, TF over GST control)"
same,binding signal,[12],"1.23 fold enrichment (6-mer frequency, TF over GST control)"
same,binding signal,[13],"1.21 fold enrichment (6-mer frequency, TF over GST control)"
same,binding signal,[14],"1.22 fold enrichment (6-mer frequency, TF over GST control)"
same,binding signal,[15],"1.35 fold enrichment (6-mer frequency, TF over GST control)"
same,binding signal,[16],"1.25 fold enrichment (6-mer frequency, TF over GST control)"
same,binding signal,[17],"1.19 fold enrichment (6-mer frequency, TF over GST control)"
same,binding signal,[18],"1.24 fold enrichment (6-mer frequency, TF over GST control)"
